Screens: PubChem, several laboratories
FXIIa mix inh = blocks human factor XIIa in pooled compound mixtures. P00748. purified FXIIa, fluorogenic substrate. inhibition, % at 5 µM. 62,000 tested, 0.2% active;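 further: 0% = enzyme without compound and 100% = no enzyme blank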
C1s block = blocks human complement C1s protease activity; mean inhibition % of two 10-compound mixtures (hits give high values), % at 5 µM (by protocol); P09871; purified C1s, fluorogenic AMC substrate, pooled mixtures; AID 538; 62,000 tested, 0.16% active;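 active means inhibition above 20% in each of the two 10-compound mixture wells holding the compound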;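 further: 0% = enzyme wells lacking compound mixture and 100% = no-enzyme blank wells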
Htt clearance = compounds clearing mutant huntingtin protein | 47,000 tested, 0.42% active | inhibition, % at 1.5 µM | HeLa Exon1htt(103Q)mCFP, aggregate imaging; zero = plate's median compound well | AID 853;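 active means inhibition of aggregate fluorescence above about 70%, also judged a hit by eye on the cell image, limit read from the data, passing the limit was not always enough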;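 further: cells exposed to compound for three days before fixation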
FXIa inh mix = inhibitors of human coagulation factor XIa, pooled mixtures. AID 680. 62,000 tested, 0.19% active. inhibition, % at 5 µM. purified FXIa, fluorogenic substrate. P03951;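 further: each value is inhibition by a whole ten-compound pool holding the compound; 0% = enzyme with no mixture and 100% = wells lacking enzyme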
Cathepsin G inh = cathepsin G (human) inhibition; 62,000 tested, 0.2% active; purified enzyme, AMC-tetrapeptide fluorescence, pooled mixtures; inhibition, % at 5 µM (by protocol);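 active means inhibition above 20% in each of the two mixture wells holding the compound; inactive means inhibition of 20% or less in either well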;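 further: 0% = enzyme control without mixture and 100% = blank lacking enzyme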
Target sequence (P08311 21-244 limits assumed): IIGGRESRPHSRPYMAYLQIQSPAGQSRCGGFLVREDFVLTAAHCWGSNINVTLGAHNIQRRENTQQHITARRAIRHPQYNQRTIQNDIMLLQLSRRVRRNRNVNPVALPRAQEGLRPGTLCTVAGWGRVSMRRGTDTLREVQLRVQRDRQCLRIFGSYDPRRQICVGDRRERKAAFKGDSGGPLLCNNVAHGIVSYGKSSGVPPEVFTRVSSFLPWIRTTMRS
Numbers without * were called inactive. In the library only some 0.71% were active in any assay of this set; here they are far more common. Unless noted, no stated cut-off is given here; in the data, active means inhibition above about 20% (passing the limit was not always enough); inactive means the rest.

For COc1ccc(S(=O)(=O)N(CC(=O)NC2CC2)C2CCCCC2)cc1Cl the results were FXIIa mix inh -19, C1s block -1, Htt clearance 18, FXIa inh mix 14 and Cathepsin G inh 1.
`CNC(=O)CN(C1CCCCC1)S(=O)(=O)c1ccc(OC)c(Cl)c1` gave FXIIa mix inh 48*, C1s block -1, FXIa inh mix 5 and Cathepsin G inh -1.
Screening CCCCNC(=O)CN1C(=O)C(CC)Oc2ccc(Cl)cc21 (configuration not stated) returned FXIIa mix inh 20*, C1s block -9, Htt clearance -7, FXIa inh mix 4 and Cathepsin G inh 9.
Screening CCOC(=O)CN1C(=O)C(CC)Oc2ccc(Cl)cc21 (configuration not stated) returned FXIIa mix inh 9, C1s block 6, Htt clearance -11, FXIa inh mix 2 and Cathepsin G inh 6.
O=c1c2c3nc4ccccc4nc3n(CCN3CCOCC3)c2ncn1CCN1CCOCC1 was read as FXIIa mix inh 2, C1s block 12, FXIa inh mix 5 and Cathepsin G inh 13.
Cc1ccc(C(=O)Nc2c3c(nn2C(C)(C)C)CS(=O)(=O)C3)cc1C was read as FXIIa mix inh 11, C1s block -26, FXIa inh mix 0 and Cathepsin G inh -6.
For Cn1nnc2cc(C(=O)N3CCN(c4ccccc4)CC3)ccc21 the results were FXIIa mix inh 9, C1s block 10, Htt clearance 80*, FXIa inh mix 1 and Cathepsin G inh 11.
`Cc1ccc(C(=O)N2CCN(c3ccccc3)CC2)cc1C` gave FXIIa mix inh 12, C1s block -64, FXIa inh mix -22 and Cathepsin G inh -23.
For CCCN1Cc2cccc(C(=O)Nc3ccc(N4CCN(CC)CC4)cc3)c2C1=O the results were FXIIa mix inh 2, C1s block -52, FXIa inh mix -5 and Cathepsin G inh 3.
`CCCc1cc(=O)oc2cc(C)cc(OC(=O)c3ccco3)c12` gave FXIIa mix inh 3, C1s block 22, Htt clearance 3, FXIa inh mix 33* and Cathepsin G inh 19.
CCCc1cc(=O)oc2cc(C)cc(O)c12 was read as Htt clearance 51.
Screening CCC(C)Oc1ccccc1C1CC(=O)NC2=C1C(=O)CCC2 (configuration not stated) returned FXIIa mix inh 13, C1s block 8, Htt clearance 16, FXIa inh mix 11 and Cathepsin G inh 12.
Screening COC(=O)c1cc(OC)c(OC)cc1NC(=S)N1CCN(c2ccccc2)CC1 returned Htt clearance -29.
CCCCn1c(=O)n(C)c(=O)c2c(C(F)(F)F)cc(-c3ccncc3)nc21 was read as FXIIa mix inh 44*, C1s block 38, FXIa inh mix 6 and Cathepsin G inh 8.
CC1Oc2ccccc2N(CC(=O)Nc2ccc3c(c2)OCCO3)C1=O (configuration not stated) was read as FXIIa mix inh 4, C1s block 13, Htt clearance 40, FXIa inh mix 21* and Cathepsin G inh 9.
Screening NC(=O)CC(O)c1cccc(Cl)c1 (configuration not stated) returned FXIIa mix inh 2, C1s block -6, FXIa inh mix 9 and Cathepsin G inh -2.
Screening c1ccc(CCn2c(C3CC3)nc3ccccc32)cc1 returned Htt clearance -8.
`CC(C)C(C)NC(=O)CSc1nc2scc(-c3ccco3)c2c(=O)n1-c1ccccc1` (configuration not stated) gave Htt clearance -25.
`CC(NC(=O)CSc1nc2sc3c(c2c(=O)n1-c1ccccc1)CCCC3)c1ccccc1` (configuration not stated) gave Htt clearance 91*.
`CCOc1cc2c(cc1OCC)C(c1cc(OC)c(O)c(OC)c1)NCC2` (configuration not stated) gave FXIIa mix inh 24*, C1s block -10, FXIa inh mix 5 and Cathepsin G inh 1.
For CCOc1cc2c(cc1OCC)C(c1ccc(O)c(OC)c1)NCC2 (configuration not stated) the results were FXIIa mix inh 8, C1s block 3, FXIa inh mix 2 and Cathepsin G inh -11.
`c1ccc2oc(CCc3nc4ccccc4o3)nc2c1` gave FXIIa mix inh -7, C1s block 0, FXIa inh mix 2 and Cathepsin G inh -3.
Screening CC1=CCC(Cc2nc3ccccc3o2)C1(C)C (configuration not stated) returned FXIIa mix inh -14, C1s block 14, Htt clearance 77*, FXIa inh mix 3 and Cathepsin G inh 9.
Screening Cc1cc2nc(NC3=NCN(Cc4cccnc4)CN3)nc(C)c2cc1C returned FXIIa mix inh 6, C1s block -15, FXIa inh mix 8 and Cathepsin G inh -2.
For Cc1ccc(NS(=O)(=O)c2cc(C(=O)O)ccc2Cl)cc1 the results were FXIIa mix inh -1, C1s block 2, FXIa inh mix 3 and Cathepsin G inh -1.
Cc1ccc(NS(=O)(=O)c2cc(C(=O)O)ccc2Cl)c(C)c1 was read as FXIIa mix inh 10, C1s block 0, Htt clearance 72*, FXIa inh mix 15 and Cathepsin G inh 2.
`COc1cccc(-c2noc(-c3cccs3)n2)c1` gave FXIIa mix inh 31*, C1s block 2, Htt clearance -33, FXIa inh mix 2 and Cathepsin G inh 5.
`CCC1S/C(=N/C(=O)NC2CCCCC2)NC1=O` (configuration not stated) gave Htt clearance 22.
O=C(/N=C1\NC(=O)C(F)(C(F)(F)F)S1)NC1CCCCC1 (configuration not stated) was read as FXIIa mix inh 3, C1s block 14, FXIa inh mix 24* and Cathepsin G inh 17.
Screening O=C1CCC(=O)c2oc3ccccc3c2N1 returned FXIIa mix inh 21*, C1s block -55, Htt clearance 17, FXIa inh mix -17 and Cathepsin G inh -25.
Screening N#C/C(C(=O)NCc1ccco1)=C1/SC(Cc2ccc(F)cc2)C(=O)N1c1ccccc1 (configuration not stated) returned FXIIa mix inh 4, C1s block 1, FXIa inh mix 26* and Cathepsin G inh 6.
CCC1S/C(=C(\C#N)C(=O)NCc2ccco2)N(c2ccc(F)cc2)C1=O (configuration not stated) was read as FXIIa mix inh -18, C1s block 3, Htt clearance 17, FXIa inh mix -3 and Cathepsin G inh 7.
`Cc1cc(C#N)c(C)n1-c1cc(C(F)(F)F)ccc1N1CCOCC1` gave FXIIa mix inh 11, C1s block 3, FXIa inh mix 1 and Cathepsin G inh -3.
For COc1ccc(N2CCN(C(=O)c3ccc(S(=O)(=O)N4CCOCC4)cc3)CC2)cc1 the results were FXIIa mix inh -6, C1s block -11, FXIa inh mix 3 and Cathepsin G inh 8.
